# aSyn 5UTR act = Activators via SNCA 5'UTR binding, MLPCN; alpha-synuclein 5'UTR reporter, activators screen; activity score, % (tested at 7.5 µM), hits read low; 7.1% of 300,000 active; AID 1814, 2009; in the data active = activity score below about -60%
# The depositor's hits bear a star. The list is a sample of the results.
SMILES,aSyn 5UTR act
COc1ccc2nc3sc(C(=O)NCc4cccs4)c(N)c3cc2c1,-97*
CCOC(=O)C1CCN(C(=O)COc2ccc(Cl)cc2)CC1,-75*
O=C(Nc1ccc2ncccc2c1)c1cccc(Br)c1,-375*
Cc1cccc(-n2ncc3c(N4CCOCC4)ncnc32)c1,77
O=C(Nc1nnc(CCc2ccccc2)s1)c1cccc(F)c1,-103*
COc1cccc(NC(=O)c2ccc3nc(C)sc3c2)c1,-239*
O=C(Nc1ccccc1N1CCCCC1)c1ccc(-c2ccc(Cl)cc2)o1,99
O=[N+]([O-])c1ccc(NNC(=S)Nc2ccccc2)cc1,-122*
Cc1ccc(NC(=O)c2ccc(C(=O)c3ccccc3)cc2)nc1,-109*
Cc1ccc(N=c2c([N+](=O)[O-])nn(-c3ccccc3)n2O)c(C)c1,-195*
COc1ccc(-c2csc(N(C)C(=O)c3cccs3)n2)cc1,-126*
Cc1csc2ncnc(N3CCN(C(=S)Nc4ccc(C(F)(F)F)cc4)CC3)c12,56
COC(=O)c1ccc(NC(=O)Nc2ccc3c(c2)OCO3)cc1,-66*
CCOc1ccc(/C=N/n2cc(-c3ccccc3)[nH]c2=S)cc1,-65*
CCCOc1ccc(C(=O)C(CN2CCOCC2)c2ccccc2)cc1 (stereo not given),-120*
Nc1ccc2nc(-c3cccs3)[nH]c2c1,-156*
Fc1cccc(NCCc2c[nH]c3ccccc23)n1,-101*
Cc1cc(C)nc(SCC(=O)OCC(=O)Nc2nc3ccccc3s2)n1,-70*
Cc1cc(N)n(-c2nc3ccccc3s2)n1,-157*
CCn1cc(Cl)c(C(=O)Nc2cccc(C(F)(F)F)c2)n1,-105*
COc1ccc(NC(=O)c2cc(F)c(F)cc2Cl)cc1Cl,-93*
CC1CC1C(=O)Nc1nc2ccc(Cl)cc2s1 (stereo not given),-134*
O=C(NCc1cccnc1)c1cc(-c2cccs2)on1,-92*
CCOc1ccc(C(=O)N/N=C/c2ccccc2[N+](=O)[O-])cc1,-126*
Cc1nn(-c2ccccc2)c(C)c1CCC(=O)O,-107*
SMILES,aSyn 5UTR act
CCCOc1ccc(/C=N/Nc2ccccc2[N+](=O)[O-])c(O)c1,62
Cc1ccsc1/C=N/NC(=O)c1ccc2ccccc2c1,-216*
CCN(CC)S(=O)(=O)c1cc(NC(=O)c2ccc(Br)s2)ccc1C,-95*
Cc1nc2ncccn2c1-c1csc(Nc2ccc(N(C)C)cc2)n1,70
Cc1ccnc(NC(=O)/C=C/c2ccccc2[N+](=O)[O-])c1,-118*
CC1CC(C)CN(S(=O)(=O)c2ccc(C(=O)Nc3nnc(-c4cccs4)o3)cc2)C1 (stereo not given),60
Cc1ccc2oc(C(=O)N(C)Cc3ccon3)c(C)c2c1,-153*
CCC(=O)Nc1ccc(C(=O)N/N=C/c2ccccc2[N+](=O)[O-])cc1,-81*
O=C(Nc1cccc2ccccc12)/C(Cl)=C/c1ccccc1,-81*
CC(=O)c1ccc2c3c(cccc13)C(=O)N(CCc1ccccc1)C2=O,-138*
COc1ccc(NC(=O)c2cc(-c3ccccc3Cl)on2)cc1,-125*
CCOC(=O)COc1cccc2c(=O)n(CC(=O)NCc3ccc(F)cc3)ccc12,75
COc1ccc(/C=N/Nc2nncc3ccccc23)c(OC)c1,-159*
Cn1c2ccccc2c(=O)c2cc(C#Cc3ccc(N)cc3)ccc21,-89*
C=CCSc1nnc(-c2sc(-c3ccccc3)nc2C)n1C,-64*
CC12CCC(C(=O)Nc3nc4ccccc4s3)(OC1=O)C2(C)C (stereo not given),-113*
CSc1ccc(N2C(=O)NC3(CCCCC3)C2=O)cc1,-111*
Cc1ccc(CNc2ccc3c(c2)OCO3)cc1,-131*
O=c1cc(NCCc2ccccc2)c2ccccc2o1,-130*
COC(=O)c1ccc2c(=O)n3c(nc2c1)SCC(c1ccccc1)=N3,-112*
CC(C)(C)c1ccc(C(=O)Nc2sc3c(c2C(=O)O)CCC3)cc1,95
Cc1cccc(NC(=S)NC(=O)c2ccco2)c1C,-94*
CC1CCC2(CC1)NC(=O)N(CC(=O)Nc1ccc3c(c1)OCCO3)C2=O (stereo not given),-100*
Cc1c(C(=O)NCC2CCCO2)sc2nc(-c3ccc(F)cc3)cn12 (stereo not given),-84*
COc1cccc(C(=O)Nc2ccc(NC(=O)C3CC3)cn2)c1,-157*
SMILES,aSyn 5UTR act
CCCC(=O)Nc1ccc(N2CCCCC2)cc1,-116*
CC(C)(C)N=Cc1cc(-c2ccccc2)sc1O,-162*
CC1CCCC(C)N1CCCNC(=O)c1ccc2nc(N3CCCCC3)sc2c1 (stereo not given),-237*
O=C(CSc1nnc(-c2ccccc2Cl)o1)N1CCOCC1,-124*
Cc1cc(OCC(=O)NC2CCCCC2)ccc1Cl,-62*
Cc1cccn2cc(-c3cccc(NC(=O)c4cccs4)c3)nc12,-73*
Cc1ccc(C(=O)NCCOc2cccc(C)c2)cc1,-111*
COc1ccc(-n2cc(-c3ccccc3)[nH]c2=S)cc1,-91*
CN(C)S(=O)(=O)c1ccc(N2C(=O)CC2(/C=C/c2ccccc2)C(=O)NC2CCCC2)cc1 (stereo not given),35
O=C(NNC(=O)C(c1ccccc1)c1ccccc1)c1ccccn1,72
COc1ccc(CNC(=O)C2COc3ccccc3O2)c(OC)c1 (stereo not given),-76*
